Test results from PubChem BioAssay (NCI).
This is part of a sample that, as a whole, favours compounds with a hit. Of some 83,000 tested, about 20% had one in any assay.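 A percent growth of 40 corresponds to 60% growth inhibition; 0 means no net growth; -100 means all cells died. Active threshold: below 10.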 Unmarked numbers belong to inactive results. The source made the active and inactive calls.

Tests used:
Assay in all cases: NCI-60 one-dose screen, 48 h (100 = growth as untreated, 0 = no growth, -100 = all killed)
Conditions in all cases: 10 µM unless noted
SR leukemia = tested on: SR leukemia
OVCAR-8 ovarian = tested on: OVCAR-8 ovarian
OVCAR-5 ovarian = tested on: OVCAR-5 ovarian
OVCAR-4 ovarian = tested on: OVCAR-4 ovarian
SK-OV-3 ovarian = tested on: SK-OV-3 ovarian
IGROV1 ovarian = tested on: IGROV1 ovarian
OVCAR-3 ovarian = tested on: OVCAR-3 ovarian
HS 578T breast = tested on: HS 578T breast
NCI/ADR-RES ovarian = tested on: NCI/ADR-RES ovarian

Compound	growth (SR leukemia)	growth (OVCAR-8 ovarian)	growth (OVCAR-5 ovarian)	growth (OVCAR-4 ovarian)	growth (SK-OV-3 ovarian)	growth (IGROV1 ovarian)	growth (OVCAR-3 ovarian)	growth (HS 578T breast)	growth (NCI/ADR-RES ovarian)
Clc1cc(Cl)cc(-c2cnc3nonc3n2)c1	93.2%	94.2%	93.7%	85.5%	96.4%	94.9%	36%	102%	98.9%
COc1cc(/C=N/NC(=O)Cn2c(-c3ccc(C)o3)nc3ccccc32)ccc1OCc1ccccc1	74.5%	81.3%	88.1%	90%	91.7%	94.3%	82%	70.4%	92.6%
C=C1C[C@@]2(C)C(CC[C@]3(C)C2CC=C2C4CC(C)(C)C[C@@H](OC(=O)/C(C)=C\C)[C@]4(C(=O)O)CC[C@]23C)C(C)(C)C1=O (stereo not given in full)	-0.663% (active)	15%	7.88% (active)	39.4%	86.2%	1.07% (active)	-16.8% (active)	51.3%	9.03% (active)
O=C(O/C(=C/c1ccccc1)C(F)(F)F)c1ccccc1	69.6%	101%	101%	103%	111%	120%	103%	116%	103%
c1csc(-c2cnc3nonc3n2)c1	39.3%	79.2%	107%	89.5%	92.7%	76.9%	84.2%	92.5%	95%
O=C(NCCN1CCCC1)n1cc(-c2ccncc2)c(-c2cc(O)cc(Cl)c2)n1	49.6%	77.8%	113%	118%	86.1%	109%	116%	99.6%	101%
CN1CCC2(CC1)N=C(SCC(=O)Nc1cnc3ccccc3c1)C(c1ccc(Br)cc1)=N2	-27% (active)	19.9%	67.7%	65.8%	54.9%	16.2%	35.4%	24%	29.6%
O=C(N/N=C/c1ccc([N+](=O)[O-])cc1)c1ccccc1Nc1ccnc(C(F)(F)F)c1	99.6%	86.8%	75.7%	61.1%	84.9%	75.3%	91.5%	-27.6% (active)	71.9%
CCCCc1nc(Cl)c(C2CC(c3ccc(S(N)(=O)=O)cc3)=NN2c2ccc(C#N)cc2)[nH]1 (stereo not given)	80.5%	83.2%	88.5%	98.2%	96.4%	93%	92.5%	79.4%	107%
c1cc2c(cc1-c1cnc3nonc3n1)OCO2	21.4%	92.4%	93.7%	95.3%	82.8%	102%	70.5%	99.1%	93.2%
Nc1ncnc2c1N=C(c1ccc3c(c1)OCO3)CC(c1ccc(Cl)cc1)N2 (stereo not given)	41.3%	89.8%	68.5%	77.7%	78.9%	13%	103%	70.2%	60%
O=C(c1ccccc1)C1OC1C(=O)c1ccccc1 (stereo not given)	14.3%	25.4%	30.2%	60.1%	54.3%	24.6%	35.2%	54.2%	-18.5% (active)
COCc1nc(NS(=O)(=O)c2ccc(N)cc2)nc(C)c1Br	89.3%	110%	106%	123%	96.9%	103%	112%	112%	104%
Fc1ccc(-c2cnc3nonc3n2)c(F)c1	74.5%	102%	96.8%	93.3%	92.1%	108%	81.5%	98.1%	104%
O=C(Nc1ccc(-n2ccc3c(NC(=O)c4ccccc4)nccc32)cc1)c1ccc(N2CCOCC2)c(C(F)(F)F)c1	0.458% (active)	23.6%	56.8%	59.8%	30.3%	27.2%	15.7%	50%	29%
COc1ccc(-c2cc(C(=O)Nc3ccc(Br)cc3)nc3[nH]c(=O)sc23)cc1	65.1%	43.1%	84.9%	34.2%	26.7%	25.2%	36.9%	41.6%	40.7%
CCCCOc1nc2ccc(C)cc2cc1/C=C/C(=O)/C=C(O)/C=C/c1cc2cc(C)ccc2nc1OCCCC	95.9%	100%	102%	116%	89.9%	109%	113%	100%	96.8%
CCOC(=O)C1C(=O)C=C(c2ccccc2)CC1c1sc(N(C)Cc2ccccc2)nc1Cl (stereo not given)	81.4%	89.2%	107%	90.7%	87.4%	110%	102%	76.2%	94.6%
c1ccc(CCn2cccc2)nc1	75.2%	102%	103%	113%	107%	121%	101%	120%	105%
COc1ccc(-c2nn(C(=O)NCCN(C)C)cc2-c2ccncc2)cc1Cl	20.5%	20.4%	76.9%	57.6%	9.29% (active)	54.1%	51.3%	66.5%	14.5%
CC(=O)c1ccc(N2C(=O)c3ccc(Oc4ccccc4)cc3C2=O)cc1	119%	114%	103%	108%	108%	108%	107%	115%	105%
c1ccc2oc(-c3cnc4nonc4n3)cc2c1	106%	93.6%	104%	106%	84.8%	87.2%	108%	89.2%	92.4%
c1cc(C2CCCCC2)ccc1-c1cnc2nonc2n1	4.98% (active)	8.93% (active)	25.7%	43.9%	33.5%	34.8%	1.51% (active)	58.1%	-3.11% (active)
Fc1cc(-c2cnc3nonc3n2)c(Cl)cc1Cl	86.5%	97.3%	88.6%	59.6%	98.5%	77%	10.3%	111%	102%
CCOC(=O)Cc1cc(Br)c(OCc2ccccc2)c(Br)c1	84.5%	95.5%	85%	94.5%	109%	85.6%	113%	101%	102%
COc1ccccc1/C=N\Nc1ccc([N+](=O)[O-])cn1	104%	106%	108%	115%	108%	102%	117%		107%
CCCCCCCCCCCC1=NC(C)(C)CN1CC(C)O (stereo not given)	-61.4% (active)	81.7%	92.5%		82.6%	30%	73.9%	71.6%	87%
CCCCc1nc(Cl)c(C2CC(c3ccc(S(N)(=O)=O)cc3)=NN2c2cc(Cl)cc(Cl)c2)[nH]1 (stereo not given)	0.947% (active)	47.1%	65.7%	51.4%		65.6%	45%	36.9%	90%
O=C1c2cccc3cccc(c23)C(=O)N1CCCCCCCCCCN1C(=O)c2cccc3cccc(c23)C1=O	96.8%	104%	106%		105%	110%	109%	99.1%	110%
CCN(CC)CCNC(=O)n1cc(-c2ccncc2)c(-c2cc(Cl)cc(OC)c2)n1	51%	27.7%	88.4%		47.8%	86%	94.3%	88%	86%
